# Data as given in PubChem BioAssay AID504444 (National Center for Advancing Translational Sciences (NCATS), 2011).
# The whole screen tested about 360,000 compounds, of which about 7,500 (2.1%) were called active. Another 20% or so got no clear call; they are omitted. The sample as a whole holds a higher share of actives than the screen did. A number with no mark means an inactive call. Calls follow the shape of the dose curve; as a rule, active = well fitted inhibition curve with a large enough effect; inconclusive = small, poorly fitted or top-dose-only effect, or effect the other way; inactive = flat fitted curve, though single readings scatter.
# Experiment: Nrf2 qHTS screen for inhibitors; also: nearly all actives have a fitted effect of over 60% in size
# Conditions: A549 ARE-Fluc reporter, luciferase luminescence, 18-24 h; series mostly up to 46 µM; activity change, negative = inhibition: at the top concentration
# Excerpt: NIH Molecular Libraries Probe Production Network [MLPCN]
# NIH Chemical Genomics Center [NCGC]
# Assay Provider: Shyam Biswal, Johns Hopkins University
# Nrf2 is a transcription factor that maintains cellular redox homoestasis and protects cells from xenobiotics. Nrf2 binds to the antioxidant response element (ARE) to induce gene expression of a broad spectrum of genes that encode for antioxidants. […] Finding a small molecule that act as an inhibitor of Nrf2 function would represent a novel therapeutic target that could lead to improvement in survival of patients undergoing chemo- and/or radio- therapy.
# This is the Nrf2 activity measured in the luminescent read.
# 1. Shibata, T., et al., Genetic Alteration of Keap1 Confers Constitutive Nrf2 Activation and Resistance to Chemotherapy in Gallbladder Cancer. Gastroenterology, 2008.
# 2. Sjoblom, T., et al., The consensus coding sequences of human breast and colorectal cancers. Science, 2006. 314(5797): p. 268-74.
# NCGC Assay Protocol Summary:
# A concentration-response assay was performed with A549 ARE_Fluc cells which are suspended in 5% FBS OPTI-MEM. Five uL were dispensed into 1536-well white TC-treated plate using the Kalypsys dispenser to achieve a density of 5000 cells/well in all columns except column 1. The plate is incubated at 37deg C at 5% CO2 for 2 hours before 23 nL of compounds are added with the Kalypsys pin tool equipped with a 1,536-pin array containing 10-nL slotted pins (FP1S10, 0.457-mm diameter, 50.8 mm long; V&P Scientific). The control compounds Budesonide and Staurosporine are both added at a concentration of 2mM and Budesonide is also added as a 1:10 titration, starting at 200uM, to achieve dose-response. After an 18-24 hour incubation at 37deg C at 5% CO2, 5ul of medium is added to column 1. Afterwards 1ul of 5x of CellTiter-Fluor (Promega) is added to every well. The plate is then incubated at 37deg C at 5% CO2 for 30 minutes before they are read on the ViewLux (Perkin Elmer) for a fluorescent read Ex=405(10)/Em=525(10) for a 3 second exposure, 2x binning, and high gain. Then 3 uL of 3x BugLite is dispensed into all wells and the plate is incubated at ambient room temperature for 15 minutes. Afterwards another ViewLux read is performed using the clear filter to get a luminescent read with the settings of 40 second exposure, 2x binning, and high gain. Cytotoxicity is assessed through the first fluorescent read and then biochemical activity against Nrf2 is measured in the luminescent read.
# % is scaled to controls: 0 for no effect and ±100 for the full control effect; potency is read from the fitted curve at half-maximal effect.
Compound,"activity change, negative = inhibition [%]",Potency
CCC(=O)c1ccc(OCC(=O)N2CCN(CC(=O)Nc3ccc(C)cc3)CC2)cc1,0.865,–
CCN1C(=O)NC(=O)C2(CCCC2)C1=O,-20.2,–
CNCC(O)c1cc(F)c(OCc2ccccc2)c(OCc2ccccc2)c1F (centres undefined),12.1,–
C[C@]12CCC3C(CC[C@H]4C[C@@H](O)CC[C@]34C)C1CC[C@@H]2O (some centres undefined),-12.6,–
CCOC(=O)CC(SP1(=S)OCC2(CCCCO2)C(C2CCCCO2)O1)C(=O)OCC (centres undefined),-7.98,–
CCOc1ccc(CNC(=O)c2cccc(Nc3nc4ccccc4n4nnnc34)c2)cc1OC,–,7.31 µM (active)
COc1ccc2c(c1)[C@]13CCCCC1C(C2)N(C)CC3 (some centres undefined),-3.89,–
C[C@]12CCC3C(CC[C@H]4C[C@@H](O)CC[C@]34C)C1C[C@@H](O)[C@H]2O (some centres undefined),-26.4,–
O=c1[nH]c(CN2CC=C(c3ccccc3)CC2)nc2scc(-c3cccs3)c12,0.416,–
CCN(CC)C(=O)Oc1ccc(NC(=O)N2CCOCC2)cc1,-7.97,–
COC(=O)C1=C(c2ccc(F)cc2OCc2ccccc2)C[C@@H]2CC[C@H]1N2C(=O)NCc1ccc(Cl)cc1,–,23.1 µM (active)
CCCCC(=O)N/N=C/c1c(O)n(-c2ccccc2)c(=O)[nH]c1=O,5.34,–
COCc1cc(OC(=O)N(C)C)nc(-c2ccc(C)c(Cl)c2)n1,-1.28,–
O=P1(Oc2ccccc2)CC(O)C(O)C(COCc2ccccc2)O1 (centres undefined),9.74,–
COC1=C[C@@H]2[C@@H]3Cc4ccc(OC)c(O)c4[C@]2(CCN3C)CC1=O,3.67,–
C=C(C)C1(CCCC)C(=O)NC(=S)NC1=O,-1.08,–
COc1ccc(-c2nn(CCC#N)cc2C(=O)Nc2ccc(C(C)=O)cc2)cc1,-8.88,–
CC(=O)c1c(O)n(C2CCCCCC2)c(=O)[nH]c1=O,-21.3,–
Cc1ccc(NC(=O)CN(C)CC(=O)Nc2cccc(F)c2)cc1[N+](=O)[O-],–,11.6 µM (active)
CC1CCCN1CCC(C(N)=O)(c1ccccc1)c1ccccc1 (centres undefined),-3.33,–
NS(=O)(=O)c1ccc(CCNC(=O)c2ccc(Cl)c(S(=O)(=O)N3CCCCCC3)c2)cc1,–,10.3 µM (active)
Cc1ccc(C(C)C)c(OCC(=O)N2CCN(CC(=O)N3CCOCC3)CC2)c1,8.39,–

Compound,"activity change, negative = inhibition [%]",Potency
CCC(=O)OC(Cc1ccccc1)(c1ccccc1)C(C)CN(C)C (centres undefined),-0.661,–
c1cc2c(cc1CCNC1CCCCCC1)OCO2,9.17,–
c1cc2c(cc1C1OCC3C(c4ccc5c(c4)OCO5)OCC13)OCO2 (centres undefined),-12.8,–
O=C1NC(=O)C(CCOc2ccccc2)(CCc2ccccc2)C(=O)N1,-22.3,–
CN(C)C(=O)Oc1ccc(NC(=O)N2CCOCC2)cc1,3.42,–
O=C1N=c2ccccc2=C/C1=C\c1c(O)[nH]c(=S)[nH]c1=O,-14.9,–
COc1cccc(CN2CCCC(C(=O)c3ccccc3SC)C2)c1O (centres undefined),-1.57,–
CC1CNCCN1c1ccc(Cl)cc1 (centres undefined),8.73,–
CC1CC=CCC12C(=O)NC(=S)NC2=O (centres undefined),13.2,–
O=C(CCC(=O)N1C[C@H]2C[C@@H](C1)c1cccc(=O)n1C2)NCc1ccccc1C(F)(F)F,-12.9,–
CCCn1c(C(=O)c2ccccc2OC)nc2ccccc21,4.64,–
O=C1C=C(NS(=O)(=O)c2ccccc2)C(=O)c2ccccc21,–,23.1 µM (active)
COC(=O)C1=C(c2ccc(Cl)c(C(F)(F)F)c2)C[C@@H]2CC[C@H]1N2C(=O)NC(C)C,-21.4,–
CC1([N+](=O)[O-])COP(=O)(Nc2ccc(F)cc2)OC1 (centres undefined),-6.18,–
CC[C@H]1CN2CCc3cc(OC)c(OC)cc3[C@@H]2C[C@@H]1C[C@H]1NCCc2cc(OC)c(OC)cc21,–,0.411 µM (active)
CC(=O)C1(O)CCC2C3CCC4=C(Cl)C(=O)CCC4(C)C3CCC21C (centres undefined),-13.3,–
Cn1cc(C(=O)OCC(=O)N2CCCC2)c2ccccc21,5.8,–
CN1CCC(N(C)Cc2cccnc2)CC1,-8.41,–
CCC(=NCCc1ccccc1)c1c(O)n(C2CCCCC2)c(=O)[nH]c1=O,–,20.6 µM (active)
COc1cccc(C(=O)Nc2ccc(-c3cc(C(F)(F)F)nn3-c3ccccc3)cc2)c1,–,14.6 µM (active)
COc1ccc(NC(=O)c2cn(CCC#N)nc2-c2ccc([N+](=O)[O-])cc2)cc1,2.75,–
COc1cc(Cn2c(N)c(C(=O)NCc3ccco3)c3nc4ccccc4nc32)cc(OC)c1OC,-29.4,–

Compound,"activity change, negative = inhibition [%]",Potency
CC1C(=O)OC2CCN3CC=C(COC(=O)C(C)(O)C1(C)O)C23 (centres undefined),4.37,–
COc1ccc(C2NCc3ccc4c(c3-n3cccc32)OCO4)cc1OC (centres undefined),-14.8,–
Cc1cc(C(=O)OCC(=O)Nc2c(F)cccc2F)c(C)n1C1CC1,-16.9,–
Cc1ccccc1NC(=O)COC(=O)c1cc(C)n(C2CC2)c1C,3.85,–
O=C1NC(=O)C(Cc2ccccc2)C(=O)N1,2.99,–
CN(C)CC1Oc2ccccc2OC1(O)c1ccccc1 (centres undefined),–,14.6 µM (active)
c1ccc(Cc2nn3c(Cn4cnc5ccccc54)nnc3s2)cc1,–,23.1 µM (active)
C[C@]12CCC3C(CC[C@H]4[C@H](O)[C@H](O)CC[C@]34C)C1CC[C@@H]2O (some centres undefined),2.28,–
COC(=O)C1=C(c2c(C)noc2C)C[C@@H]2CC[C@H]1N2C(=O)NCc1ccc2c(c1)OCO2,-8.27,–
COC(=O)C1=C(c2cc3ccccc3s2)C[C@@H]2CC[C@H]1N2C(=O)NC(C)C,-24.6,–
CC[C@H]1CC2CN3CCc4c([nH]c5ccccc45)C(C(=O)OC)(C2)C13 (some centres undefined),-5.41,–
COC(=O)[C@@H]1C(OC(=O)c2ccccc2)CC2CCC1N2C (some centres undefined),0.299,–
COC1=CC=C2[C@H]3Cc4ccc(OC)c5c4[C@@]2(CCN3C)C1O5 (some centres undefined),-4.83,–
c1ccc(C(CN2CCCCC2)c2ccccc2)cc1,2.82,–
CC(C)Oc1cccc(C(=O)C2CCCN(C3CCOCC3)C2)c1 (centres undefined),-9.14,–
O=C(Nc1cccc(OC(=O)N2CCCCC2)c1)N1CCOCC1,–,16.4 µM (active)
CC/C(=N\NC(=O)c1ccccc1O)c1c(O)n(Cc2ccccc2)c(=O)[nH]c1=O,8.94,–
CCCCCCCCCCCCn1ccc(=N)cc1,–,20.6 µM (active)
O=c1[nH]c(=O)n(CCc2ccc(F)cc2)c(O)c1/C=N/N1CCCCC1,-3.29,–
COP(=O)(NS(=O)(=O)c1ccccc1)OC,0.416,–
